Experimental data published in PubChem BioAssay (NCI).
This is part of a sample that, as a whole, favours compounds with a hit. Of some 83,000 tested, about 20% had one in any assay.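 For each line, cells grew in 96-well plates with the test compound present at a single concentration for 48 hours.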 Active and inactive are the calls of the source. The calls were made as follows: active = growth percent below 10; inactive = the rest.

System: MDA-MB-468 breast
Assay: NCI-60 one-dose screen, 48 h (100 = growth as untreated, 0 = no growth, -100 = all killed)
Details: 10 µM unless noted

Row | Compound | growth
1 | CCn1c2ccc(/C=N/NS(=O)(=O)CCN(C)C)cc2c2cc(/C=N/NS(=O)(=O)CCN(C)C)ccc21 | 92.9% (inactive)
2 | COc1ccc(-c2nc(C#N)c(NCC(c3ccc(Cl)cc3)N3CCCCC3)o2)cc1 (stereo unspecified) | 93.3% (inactive)
3 | O=C(Nc1ccc(N2CCCCC2)c(Cl)c1)c1ccc(Br)o1 | 89.7% (inactive)
4 | CCc1ccc(NC(=O)N[C@@H](Cc2cccc(F)c2)C(=O)N[C@@H]2C(=O)N3CCC[C@H]3C(=O)N3CCCC[C@H]3C(=O)N[C@@H](C)C(=O)N3C[C@H](C)C[C@H]3C(=O)O[C@H]2C)c(F)c1 | -18.2% (active)
5 | O=c1c2cc(F)ccc2sc2c(N3CCCCC3)nc3ccccc3c12 | 95.6% (inactive)
6 | Cn1cnc2c(F)c(Nc3ccc(Br)cc3F)c(C(=O)NOCCO)cc21 | 97.3% (inactive)
7 | CCOC(=O)c1sc(N)c(C(=O)OCC)c1C | 59.4% (inactive)
8 | O=c1c2c(=NCCN3CCCC3)cc3c(=O)n(CCCN4CCOCC4)c(=O)c4ccc(c(O)n1CCCN1CCOCC1)c2c4-3 | -49.4% (active)
9 | O=C1Nc2ccccc2/C1=C/c1ccc[nH]1 | -26% (active)
10 | CCCNC(=O)c1ccc(S(N)(=O)=O)cc1 | 82.1% (inactive)
11 | CN1CCN(Cc2ccc(NC(=O)c3[nH]ncc3Nc3ncnc4c3CCC4)cc2)CC1 | 9.05% (active)
12 | CCCCCN1CCN(C(CC(=O)c2ccccc2)C(=O)c2ccccc2)CC1 (stereo unspecified) | 103% (inactive)
13 | Fc1ccc(Nc2nnc(-c3ccc(Cl)cc3)o2)cc1 | 97.9% (inactive)
14 | NNC(=O)CNC(=O)Nc1n[nH]c(=S)s1 | 111% (inactive)
15 | C=CC1=C(C(=O)O)N2C(=O)[C@@H](NC(=O)/C(=N\O)c3csc(N)n3)[C@H]2SC1 (stereo in doubt) | 96.1% (inactive)
16 | COc1ccc(-c2nc(-c3nc4ccc(C)cc4[nH]3)cc3c2[nH]c2ccccc23)cc1 | 48.8% (inactive)
17 | Cc1ccc(-c2cc(C(=O)Nc3ccc(S(=O)(=O)N4CCCCC4)cc3)[nH]n2)c(O)c1 | 38.8% (inactive)
18 | COc1ccc(-c2n[nH]nc2-c2cc(OC)c3c(c2)OCO3)cc1 | 38.6% (inactive)
19 | CCCCn1c(C)nc2ccc(Nc3nc(N4CCN(C)CC4)nc4nc[nH]c34)cc21 | 82.2% (inactive)
20 | Cc1nc2ccc(-n3ncc(C(=O)c4cc5ccccc5[nH]4)c3N)cc2[nH]1 | 68.2% (inactive)
21 | C#C[C@@]1(O)[C@@H](CO)O[C@@H](n2cc(Cl)c3c(N)ncnc32)[C@@H]1O | -49% (active)
22 | FC(F)(F)c1cc(Nc2ccc3c(OCCCN4CCOCC4)cccc3n2)ccc1Cl | 38.3% (inactive)
23 | CNC(=O)c1ccccc1Oc1nc(Nc2cc(OC)c(OC)c(OC)c2)ncc1Br | 49.6% (inactive)
24 | COc1cc(-c2cncn2-c2ccc(-c3nc4ccc(F)cc4s3)cc2)ccc1F | 56.8% (inactive)
25 | COc1cc(/C=C/c2cn[nH]c2-c2ccc(C)cc2)cc(OC)c1OC | 12.9% (inactive)
26 | COC(=O)CNC(=O)[C@@H](OC)[C@@H]1Cc2cc3cc(OC4CC(OC5CC(O)C(O)C(C)O5)C(O)C(C)O4)c(C)c(O)c3c(O)c2C(=O)[C@H]1OC1CC(OC2CC(OC3CC(C)(O)C(O)C(C)O3)C(O)C(C)O2)C(O)C(C)O1 (stereo partly specified) | -22.3% (active)
